# Laboratory results: PubChem BioAssay
# Activity calls are given as the source filed them.
# Columns and labels:
# [1] = test system: Plasmodium falciparum Sir2 (PF13_0152, Sir2A); assay: Plasmodium falciparum Sir2A binding compounds – biochemical, small-molecule microarray, 635 nm fluorescence, primary screen (AID 1098); details: fluorescence 635 nm, higher = more signal;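 also: score merges spot fluorescence intensity with its signal-to-noise ratio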
# [2] = probe aDKK1 binding to arrayed compounds – biochemical, biotinylated probe, 635/667 nm fluorescence, primary screen (AID 1099); details: small-molecule microarray, higher = more signal;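 also: score merges 667nm spot fluorescence with signal to noise across triplicate slides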
# [3] = probe aCHRDL2 binding to arrayed compounds – biochemical, biotinylated probe, 635/667 nm fluorescence, primary screen (AID 1100); details: small-molecule microarray, higher = more signal
# [4] = change in splice reporter luminescence, either direction, cell-based, HEK293, spliceosome inhibition project, primary screen (AID 1101); details: HEK293 splicing luciferase reporter, 24 h, higher = more signal, called active from +8 up or from −8 down;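 also: HEK293 cells carrying a splicing-competent luciferase reporter gene; test concentration not given here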
# [5] = biological target: Fibroblast growth factor 10 (Homo sapiens) (UniProt O15520); assay: compounds binding fibroblast growth factor 10 – biochemical, small-molecule microarray, 635 nm fluorescence, primary screen (AID 1102); details: FGF10 binding, fluorescence 635 nm, higher = more signal
# Sequence of Fibroblast growth factor 10 (Homo sapiens) (O15520 whole entry, looked up): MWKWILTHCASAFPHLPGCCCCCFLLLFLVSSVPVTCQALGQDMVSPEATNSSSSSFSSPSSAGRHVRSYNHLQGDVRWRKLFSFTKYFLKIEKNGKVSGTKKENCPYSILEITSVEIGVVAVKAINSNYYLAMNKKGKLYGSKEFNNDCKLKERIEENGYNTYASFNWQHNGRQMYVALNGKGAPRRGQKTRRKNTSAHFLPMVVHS
# [6] = test system: glycogen synthase kinase-3 (GSK3A per assay name; protocol says GSK3B); assay: compounds binding glycogen synthase kinase-3 – biochemical, small-molecule microarray, 635 nm fluorescence, GSK3A, primary screen (AID 1103); details: fluorescence 635 nm, higher = more signal; also: the record names both GSK3A and GSK3B
# [7] = biological target: Epidermal growth factor receptor (Homo sapiens) (UniProt P00533); assay: compounds binding epidermal growth factor receptor – biochemical, small-molecule microarray, 635 nm fluorescence, primary screen (AID 1104); details: EGFR binding, higher = more signal;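 also: score merges 667 nm emission intensity with spot signal to noise over triplicate slides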
# Sequence of Epidermal growth factor receptor (Homo sapiens) (P00533 whole entry, looked up): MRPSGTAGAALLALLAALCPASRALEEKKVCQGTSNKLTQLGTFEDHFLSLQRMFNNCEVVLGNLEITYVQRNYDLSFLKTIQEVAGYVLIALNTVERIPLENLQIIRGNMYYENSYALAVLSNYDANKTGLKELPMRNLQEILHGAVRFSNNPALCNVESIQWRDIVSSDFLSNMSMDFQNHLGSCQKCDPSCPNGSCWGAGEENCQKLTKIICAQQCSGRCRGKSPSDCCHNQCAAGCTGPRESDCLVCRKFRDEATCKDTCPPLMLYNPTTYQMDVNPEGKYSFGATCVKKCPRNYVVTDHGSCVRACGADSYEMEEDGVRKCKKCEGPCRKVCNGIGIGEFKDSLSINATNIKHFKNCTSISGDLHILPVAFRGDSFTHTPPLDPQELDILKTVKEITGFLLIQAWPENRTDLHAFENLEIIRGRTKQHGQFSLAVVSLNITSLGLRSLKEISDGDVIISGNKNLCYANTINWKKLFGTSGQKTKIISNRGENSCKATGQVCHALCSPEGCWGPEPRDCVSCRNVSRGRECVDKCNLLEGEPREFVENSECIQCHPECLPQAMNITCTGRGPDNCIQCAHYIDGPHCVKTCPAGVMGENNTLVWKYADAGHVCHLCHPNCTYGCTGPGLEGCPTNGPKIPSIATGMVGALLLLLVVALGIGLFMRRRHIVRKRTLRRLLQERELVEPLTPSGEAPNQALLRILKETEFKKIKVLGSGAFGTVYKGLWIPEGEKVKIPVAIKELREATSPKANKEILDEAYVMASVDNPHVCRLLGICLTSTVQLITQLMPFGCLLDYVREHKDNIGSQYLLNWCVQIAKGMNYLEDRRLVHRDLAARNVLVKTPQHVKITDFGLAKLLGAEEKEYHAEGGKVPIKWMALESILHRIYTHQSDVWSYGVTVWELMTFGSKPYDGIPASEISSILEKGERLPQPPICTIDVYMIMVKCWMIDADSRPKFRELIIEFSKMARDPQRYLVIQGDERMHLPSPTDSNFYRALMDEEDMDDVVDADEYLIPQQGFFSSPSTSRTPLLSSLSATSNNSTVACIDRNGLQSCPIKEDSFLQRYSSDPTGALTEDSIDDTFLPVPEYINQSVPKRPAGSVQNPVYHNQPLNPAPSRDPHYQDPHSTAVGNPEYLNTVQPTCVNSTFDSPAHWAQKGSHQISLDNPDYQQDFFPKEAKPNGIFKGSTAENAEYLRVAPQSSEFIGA
# [8] = biological target: Follistatin-related protein 3 (Homo sapiens) (UniProt O95633); assay: compounds binding follistatin-related protein 3 – biochemical, small-molecule microarray, 635 nm fluorescence, primary screen (AID 1105); details: FSTL3 binding, higher = more signal;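 also: score merges emission near 667 nm and signal to noise per printed spot across three slides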
# Sequence of Follistatin-related protein 3 (Homo sapiens) (O95633 whole entry, looked up): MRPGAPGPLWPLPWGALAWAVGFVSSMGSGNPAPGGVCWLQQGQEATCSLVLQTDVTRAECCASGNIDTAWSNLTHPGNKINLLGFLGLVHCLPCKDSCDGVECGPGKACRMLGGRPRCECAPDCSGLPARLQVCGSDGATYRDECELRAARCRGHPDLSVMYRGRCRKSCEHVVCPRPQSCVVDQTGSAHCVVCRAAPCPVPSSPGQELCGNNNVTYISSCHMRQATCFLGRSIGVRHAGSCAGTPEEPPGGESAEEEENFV
# [9] = biological target: Dickkopf-related protein 1 (Homo sapiens) (UniProt O94907); assay: small molecules binding DKK1 protein – biochemical, small-molecule microarray, 635 nm fluorescence scan, primary screen (AID 1106); details: higher = more signal;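 also: score merges emission near 667 nm with signal to noise over three replicate slides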
# Sequence of Dickkopf-related protein 1 (Homo sapiens) (O94907 whole entry, looked up): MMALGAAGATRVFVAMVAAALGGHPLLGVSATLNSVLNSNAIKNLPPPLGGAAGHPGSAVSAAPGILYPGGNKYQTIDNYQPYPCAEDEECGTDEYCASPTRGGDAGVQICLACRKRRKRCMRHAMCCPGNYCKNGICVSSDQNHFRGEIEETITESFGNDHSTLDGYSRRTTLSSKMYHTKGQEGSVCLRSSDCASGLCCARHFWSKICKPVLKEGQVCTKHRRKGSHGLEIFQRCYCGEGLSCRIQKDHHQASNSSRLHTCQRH
# [10] = test system: Inhibin beta A chain (activin A); assay: small molecules binding activin A – biochemical, small-molecule microarray, 635 nm fluorescence scan, primary screen (AID 1107); details: INHBA, higher = more signal;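 also: mouse activin A protein probed at 4.33 µg/mL on printed slides; score merges bound-protein fluorescence near 667 nm with spot signal-to-noise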
# [11] = test system: Human papillomavirus type 1a protein E7 (residues 44-93); assay: small molecules binding HPV E7 44-93 – biochemical, small-molecule microarray, residues 44-93, 635 nm fluorescence, primary screen (AID 1108); details: fluorescence 635 nm, higher = more signal;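 also: E7 fragment applied at 1 µg/mL in TBST for 1 h at 4 C; score combines spot fluorescence with its signal to noise ratio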
# [12] = hepatitis C replication reporter changes, two-sided – Huh7 cells, luciferase reporter, HCV replication inhibitor project, primary screen (AID 1109); details: Huh7 HCV replicon luciferase reporter, 48 h; higher = more signal;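 also: huh7 hepatoma cells harbouring a luciferase neomycin HCV replicon reporter; luciferase luminescence as measure of HCV replicon replication; test concentration not given here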
# [13] = biological target: Left-right determination factor 2 (Homo sapiens) (UniProt O00292); assay: small molecules binding LEFTY2 protein – biochemical, small-molecule microarray, 635 nm fluorescence scan, primary screen (AID 1110); details: higher = more signal
# Sequence of Left-right determination factor 2 (Homo sapiens) (O00292 whole entry, looked up): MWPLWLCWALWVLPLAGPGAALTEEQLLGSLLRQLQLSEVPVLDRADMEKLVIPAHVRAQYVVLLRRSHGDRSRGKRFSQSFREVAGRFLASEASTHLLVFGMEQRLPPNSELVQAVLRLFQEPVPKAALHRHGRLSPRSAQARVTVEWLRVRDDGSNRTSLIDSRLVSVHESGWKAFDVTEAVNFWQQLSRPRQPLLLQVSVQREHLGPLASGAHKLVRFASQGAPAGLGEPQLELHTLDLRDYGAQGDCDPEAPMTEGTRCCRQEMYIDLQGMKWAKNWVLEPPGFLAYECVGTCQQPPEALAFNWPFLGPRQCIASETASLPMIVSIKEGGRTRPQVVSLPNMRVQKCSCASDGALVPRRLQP
# [14] = biological target: Calmodulin-1 (Homo sapiens) (UniProt P0DP23); assay: small molecules binding calmodulin-1 with EGTA – biochemical, small-molecule microarray, Cy5-labelled CALM1, profiling panel (AID 1111); details: Cy5-CALM1 binding fluorescence, higher = more signal;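 also: labelled calmodulin applied in Tris saline Tween buffer holding calcium plus EGTA and DTT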
# [15] = biological target: Calmodulin-1 (Homo sapiens) (UniProt P0DP23); assay: small molecules binding Ca-loaded calmodulin-1 – biochemical, small-molecule microarray, Cy5-labelled CALM1, plus calcium, artefact control for SMM control-protein annotation, profiling panel (AID 1112); details: Cy5-CALM1 binding fluorescence, higher = more signal;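 also: score merges spot fluorescence with signal to noise from triplicate slides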
# [16] = probe aWnt5a binding to arrayed compounds – biochemical, biotinylated probe, 635/667 nm fluorescence, primary screen (AID 1113); details: small-molecule microarray, higher = more signal;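 also: score merges 667 nm fluorescence intensity with signal-to-noise per printed feature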
# [17] = probe aShh binding to arrayed compounds – biochemical, biotinylated probe, 635/667 nm fluorescence, primary screen (AID 1114); details: small-molecule microarray, higher = more signal;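 also: probe is biotin-labelled aShh protein from a stem cell growth factor screen; measures binding of labelled protein to compounds printed on the slide; score merges feature fluorescence at 667 nm with signal-to-noise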
# [18] = probe aNog binding to arrayed compounds – biochemical, biotinylated probe, 635/667 nm fluorescence, primary screen (AID 1115); details: small-molecule microarray, higher = more signal;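 also: probe is biotinylated aNog protein used at 0.15 µg/mL for 1 h at 4 C; z-score combines 667 nm fluorescence of each spot with its signal to noise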
# [19] = biological target: Torsin-1A-interacting protein 1 (Homo sapiens) (UniProt Q5JTV8); assay: compound microarray binding of lysate hLAP1 – cell lysate, small-molecule microarray, COS7 lysate, 635/667 nm fluorescence, primary screen (AID 1116); details: 635 nm fluorescence, higher = more signal
# Sequence of Torsin-1A-interacting protein 1 (Homo sapiens) (Q5JTV8 whole entry, looked up): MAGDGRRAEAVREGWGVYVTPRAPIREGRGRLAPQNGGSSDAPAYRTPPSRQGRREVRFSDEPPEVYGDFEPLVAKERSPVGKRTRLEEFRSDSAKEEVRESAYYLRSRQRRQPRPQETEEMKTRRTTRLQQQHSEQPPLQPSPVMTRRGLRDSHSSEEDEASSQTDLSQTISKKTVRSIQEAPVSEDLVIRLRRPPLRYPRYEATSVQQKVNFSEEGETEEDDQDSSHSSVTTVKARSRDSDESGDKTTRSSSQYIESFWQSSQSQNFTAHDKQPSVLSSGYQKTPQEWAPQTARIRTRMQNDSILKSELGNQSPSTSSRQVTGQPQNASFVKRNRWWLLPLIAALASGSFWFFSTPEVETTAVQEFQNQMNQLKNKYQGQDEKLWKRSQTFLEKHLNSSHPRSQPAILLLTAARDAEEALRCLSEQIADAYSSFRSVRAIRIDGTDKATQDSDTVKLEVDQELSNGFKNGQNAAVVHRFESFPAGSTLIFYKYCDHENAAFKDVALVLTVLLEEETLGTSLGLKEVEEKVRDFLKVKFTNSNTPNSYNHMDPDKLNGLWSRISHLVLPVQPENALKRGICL
# [20] = biological target: Alpha-bungarotoxin (Bungarus multicinctus) (UniProt P60615); assay: compounds binding labelled alpha-BTX control protein – biochemical, small-molecule microarray, Alexa647 label, 635/667 nm fluorescence, artefact control for SMM control protein annotation, profiling panel (AID 1117); details: alpha-BTX-A647 binding fluorescence, higher = more signal
# Sequence of Alpha-bungarotoxin (Bungarus multicinctus) (P60615 whole entry, looked up): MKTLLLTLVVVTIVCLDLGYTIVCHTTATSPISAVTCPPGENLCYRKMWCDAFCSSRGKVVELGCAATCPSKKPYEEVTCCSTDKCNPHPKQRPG
SMILES,composite z-score [1],composite z-score [2],composite z-score [3],z-score [4],composite z-score [5],composite z-score [6],composite z-score [7],composite z-score [8],composite z-score [9],composite z-score [10],composite z-score [11],z-score [12],composite z-score [13],composite z-score [14],composite z-score [15],composite z-score [16],composite z-score [17],composite z-score [18],composite z-score [19],composite z-score [20]
CO[C@H]1O[C@H](CO)[C@@H](OC(=O)Nc2cccc(F)c2)[C@H](OC(=O)Nc2ccc3c(c2)OCO3)[C@H]1OC(=O)Nc1ccc2c(c1)OCO2,0.932,0.0673,0.307,-0.197 (inactive),0.693,0.26,0.199,0.55,0.177,0.674,1.12,-1.37,0.0115,0.67,-0.957,-0.0735,0.0469,0.201,3.02,0.972
COC(=O)[C@@]1(Cc2ccccc2)[C@H]2c3cc(C(=O)N(C)C)n(Cc4ccc(O)c(OC)c4)c3C[C@H]2CN1C(=O)c1ccccc1,1.37,0.722,0.295,-6.3 (inactive),-0.27,0.255,-0.34,0.764,-0.65,0.637,1.45,-2.56,-0.276,1.46,1.17,0.75,0.16,-0.322,0.141,0.245
CC(C)CCC[C@@H](C)[C@H]1CC[C@@]2(C)C3=C(CC[C@]12C)[C@@]1(C)CC[C@H](OC(=O)C(C)(C)C)C(C)(C)C1CC3 (stereo not given in full),-0.0682,-0.291,-0.636,-2.09 (inactive),0.897,0.465,0.837,0.619,0.683,-0.312,0.506,-0.435,0.502,0.0548,-0.718,-0.0792,-0.134,-0.705,-0.0812,0.448
CCCC=C(CCC)[C@@H](NS(=O)(=O)c1ccccc1)c1ccc(C(F)(F)F)cc1,0.98,0.965,0.224,-3.31 (inactive),0.867,1.32,0.216,0.89,-0.0595,-0.0447,1.37,-2.28,0.0643,1.73,0.726,0.0495,0.432,-0.475,1.31,1.28
COC(=O)C(CC#Cc1ccc2c(c1)[C@]1(C(=O)N2)[C@H](c2ccc(O)cc2)N2[C@H](c3ccccc3)[C@H](c3ccccc3)OC(=O)[C@H]2[C@@H]1C(=O)O)C(=O)OC,1.26,-0.114,0.374,-0.226 (inactive),0.159,-0.375,-0.297,0.528,-0.217,0.201,0.69,-0.76,0.029,0.351,0.0474,-0.175,-0.206,-0.124,-0.347,0.33
CCCC=C(CCC)[C@@H](NS(=O)(=O)CC)c1ccccc1,0.903,0.303,0.726,-3.42 (inactive),0.601,1.12,0.167,0.388,-0.328,0.147,1.37,-2.68,-0.0866,1.37,0.855,0.0516,0.949,1.26,0.806,0.157
NC(=O)[C@@H]1[C@H]2C(=O)O[C@H](c3ccccc3)[C@H](c3ccccc3)N2[C@H](c2ccccc2OCCO)[C@@]12C(=O)Nc1ccc(C#CCCO)cc12,1.03,-0.302,0.54,0.305 (inactive),-0.293,-0.802,-0.461,0.118,-0.647,0.233,0.42,-1.02,-0.388,0.613,0.154,-0.226,-0.221,-0.139,0.0571,1.18
C=C(/C(=C/C[C@@H](OC(C)=O)c1ccccc1OCCO)c1cnc2ccccc2c1)C(C)C,0.85,-0.0495,0.168,-0.333 (inactive),1.22,0.312,0.038,1.15,0.331,1.7,0.0976,-1.61,0.0798,-0.353,-0.236,0.122,0.0328,0.291,0.148,1.01
COc1ccc([Si](C)(C)[C@@H]2[C@@H](CCO)O[C@]3(C(=O)N(Cc4cccc(N5C(=O)COc6ccccc65)c4)c4ccccc43)[C@H]2C)cc1,1.35,0.0985,0.298,-1.54 (inactive),0.247,-0.233,-0.0851,-0.225,-0.466,-0.496,0.467,-4.83,-0.382,1.06,0.728,-0.063,0.0048,-0.167,-0.028,0.748
Cc1ccc(S[C@]2(C(=O)NCCN3CCOCC3)CC(=O)N(C3Cc4ccccc4C3)[C@@H]2c2ccc(CO)cc2)cc1,1.48,0.0662,0.64,-0.0221 (inactive),-0.644,-1.2,-1,-0.804,-0.866,0.345,1.36,-1.56,-1.59,-0.482,-0.399,-0.0425,-0.181,0.775,0.143,0.0451
COc1ccc([Si](C)(C)[C@@H]2[C@@H](CCO)O[C@]3(C(=O)N(Cc4ccccc4)c4ccc(N5CCCCC5=O)cc43)[C@H]2C)cc1,0.883,-0.107,-0.0137,-4.14 (inactive),0.959,1.1,0.197,0.962,0.218,0.796,1.4,-5.21,0.489,0.972,0.0653,-0.122,-0.2,-0.352,0.678,1.08
